KDM5B inh = KDM5B demethylase inhibition. KDM5B demethylase, FDH-coupled NADH fluorescence (FDH is formaldehyde dehydrogenase). Q9UGL1. AID 1347165. 2.6% of 220,000 active. Potency, µM (series often up to 57.7 µM), usual class: inhibitors; active = well fitted inhibition curve with a large enough effect; also: 0% is about no effect; nearly all actives have a fitted effect of over 70% in size
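Measured: NADH fluorescence change, 30 min, RT. System: KDM5BΔAP 200 nM final, H3K4me3 peptide, α-KG, Fe(II), ascorbate, NAD⁺ plus FDH, pH 7.5 HEPES. Compounds: titrated, 10 min pre-incubation with enzyme.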
* = called active by the depositor; i = inactive. The entries come from a sample that favours hits as a whole. Potency is read from the fitted curve at half-maximal effect.

SMILES	KDM5B inh
COc1ccc(NC(=O)CN(C)S(=O)(=O)c2ccc3c(c2)CCCN3C(C)=O)cc1Cl	i
COc1ccc(NC(=O)O[C@@H]2CO[C@H]3[C@@H]2OC[C@@H]3NC(=O)c2ccc(OC)cc2)cc1	i
COc1cc(CNC(=O)c2c(C)noc2-c2cc(OC)c(OC)c(OC)c2)cc(OC)c1	28µM*
CC(Oc1ccccc1)C(=O)NCc1cccnc1N(C)C (centres undefined)	i
O=C1Cc2c(-c3cccc(O)c3)n[nH]c2CN1CC1CC1	i
CN(C)[C@@H]1CN(C(=O)c2cccs2)CC[C@@H]1CO	i
COc1cc(CNC(=O)c2cc(-c3ccc(F)cc3)cc3ncn(C)c23)ccn1	32µM*
CCn1cc(-c2cc3c(cn2)CN(CCc2ccccc2)CCN3)cn1	35µM*
COCC(=O)NC[C@@H]1C=C(C)[C@H](CC(=O)N2CCCC2)C[C@H]1C(C)C	i
Cc1cn2c(=O)cc(COC(=O)c3ccc(NC(=O)C(C)Oc4ccccc4)cc3)nc2s1 (centres undefined)	i
CN1CCN(c2ccc3ncc(Nc4ccc(OC(F)(F)F)cc4)n3n2)CC1	32µM*
CCn1c(CO)nnc1C1CC(NC(=O)c2oc3cc(OC)ccc3c2C)C1 (centres undefined)	28µM*
COc1ccccc1CCNC(=O)c1sc(NCC(C)C)nc1C	i
Cc1cc(=O)n(CC(=O)Nc2ccccc2)c(-c2ccc(F)cc2)n1	i
O=C(OCC(=O)N1CCC(c2ccccc2)=N1)c1cc2c(s1)CCC2	i
CCn1nc(C(=O)NCc2cccs2)c2ccccc2c1=O	i
Cn1ncc(N2CCC(NC(=O)c3ccc4c(c3)OCO4)CC2)cc1=O	i
CCOC(=O)c1cnc(Nc2ccccc2OC)c2ccccc12	i
CCC(=O)N1CCN(C(=O)Cc2ccc(C)c(C)c2)[C@H]2CS(=O)(=O)C[C@H]21	i
Cc1oc2cc(OCC(=O)NCCCO)ccc2c(=O)c1Oc1ccccc1	i
O=C(NCc1nnc2n1CCCC2)c1cccc(C2CCNC2)c1 (centres undefined)	i
CC(C)(C)CC(=O)N[C@H]1C[C@H]2C(=O)Nc3ccc(-c4cccs4)cc3C(=O)N2C1	18µM*
COc1ccccc1C(=O)NC[C@@H]1CC[C@H]2C[C@@H]1C2(C)C	i
Cc1nn2c(c1-c1cccnc1N1CCOCC1)N(C(=O)COc1ccccc1)CCC2	i
Cc1ccc(CCNC(=O)c2cc3c(s2)-c2ccccc2OC3)cc1	i
SMILES	KDM5B inh
O=c1ncn(CC2CC2)c2ccc(-c3ccc4c(c3)OCO4)nc12	i
Cc1noc(C)c1CCC(=O)NC1CCCc2c1[nH]c1ccccc21 (centres undefined)	28µM*
c1cnc(N2CC[C@H](c3nnc(-c4ccncc4)o3)C2)nc1	32µM*
COc1ccc(C(=O)N2CCN(Cc3ccc(=O)n(C)c3)CC2)cc1F	i
CC(NC(=O)CNC(=O)c1cccc(Cl)c1)c1ccccc1 (centres undefined)	i
CC(C)NC(=O)C[C@@H]1c2nc(NC(=O)c3ccc(C(C)(C)C)cc3)sc2C[C@@H]2[C@](C)(CO)[C@H](O)CC[C@]21C	32µM*
CC(NC(=O)c1ccc2c(c1)N(Cc1cccc(F)c1)C(=O)c1ccccc1S2)c1ccccc1 (centres undefined)	i
O=C(Cc1c[nH]c2ccccc12)NCC(=O)N1CCCCCNC(=O)CC1c1ccccc1 (centres undefined)	i
Cc1ncc(CO)c2cc(-c3nnc(Nc4ccc5c(c4)OCO5)s3)c(=O)oc12	i
Cc1nc([C@H]2CCN(Cc3ccoc3)C[C@H]2NC(=O)C2CCOCC2)n[nH]1	i
O=C(O)CCCNC(=O)Cn1ccc2cc(Br)ccc21	i
CN(Cc1ccc(-c2ccccc2)cc1)[S+](=O)([O-])c1cccc(C(F)(F)F)c1	i
CN(C)c1cccc(-c2nccc3c(=O)cc(N(C)C4CCOCC4)oc23)c1	28µM*
Cc1ccc(CNC(=O)c2cc(-c3ccc(C)cc3)nc3n[nH]c(-c4ccc(F)cc4)c23)cc1	i
O=C(NCCN1CCCCCC1)C1CC=CCC1 (centres undefined)	i
CN(Cc1ccccc1)c1ncnc2c1CCN(C(=O)C1CCC1)CC2	i
COC(=O)c1ccc(NC(=O)Nc2ccc3c(c2)N(C(=O)c2ccc(C)cc2)CC3)cc1	i
COCc1ccc2c(c1)c(OC(C)(C)C(=O)NC1CCOCC1)nn2Cc1cccnc1	i
O=C(Nc1ccc(Cl)cc1N1CCOCC1)C1CC1	i
COc1ccc(NC(=O)c2nc(-c3ccccc3)n(-c3ccccc3Cl)n2)cc1	i
CSc1ncccc1C(=O)Nc1cc(S(=O)(=O)N(C)C)cc(C)c1C	i
CN(Cc1ccccc1)C(=O)c1cc(-c2cccnc2)nc2ccccc12	i
CCc1ccc(CNC(C)CC)cc1 (centres undefined)	i
CC(C)NC(=O)C1Cn2cccc2C(=O)N1Cc1ccccc1 (centres undefined)	i
